# Source: PubChem BioAssay (NCATS)
# Results filed as inconclusive are left out. A call without a number means that no potency is given here. The source made the active and inactive calls. Calls follow the shape of the dose curve; as a rule, active = well fitted inhibition curve with a large enough effect; inconclusive = small, poorly fitted or top-dose-only effect; inactive = flat fitted curve, though single readings scatter.
# Biological target: Glutathione peroxidase 1 (Homo sapiens) (UniProt P07203)
# Sequence (P07203 whole entry, looked up): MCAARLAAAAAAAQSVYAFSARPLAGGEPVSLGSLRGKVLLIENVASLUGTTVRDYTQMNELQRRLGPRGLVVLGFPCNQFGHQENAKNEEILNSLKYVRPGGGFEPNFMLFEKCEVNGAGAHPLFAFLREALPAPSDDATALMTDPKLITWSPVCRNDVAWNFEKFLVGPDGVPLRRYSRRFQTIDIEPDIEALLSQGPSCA
# Assay: Primary qHTS Assay for Inhibitors of Recombinant Selenoprotein Glutathione Peroxidase 1 (GPX1) (AID 1845191); also: nearly all actives have a fitted effect of over 65% in size
# Details: recombinant GPX1, GR-coupled NADPH fluorescence, 15 min; series mostly up to 48.8 µM
# How it was run: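 GR-coupled readout: NADPH consumption tracked by fluorescence, ex 340/em 450 nm, at t=0 and after 15 min at RT. Final mix 10 nM GPX1, 1 mM GSH, 0.5 mM CHP, 0.5 mM NADPH, 100 nM GR, 0.01% BSA, following 30 min enzyme–compound preincubation.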
Compound,Potency,outcome
COc1ccc(C(=O)O[C@H]2CC(C)=CC[C@@]3(C)[C@@H](OC(C)=O)C[C@@](O)(C(C)C)[C@H]23)cc1,inactive,–
C[C@@H]1O[C@@H](O[C@H]2[C@H](OC(=O)[C@]34CCC(C)(C)C[C@H]3C3=CCC5[C@@]6(C)CC[C@H](O[C@@H]7O[C@H](CO[C@@H]8OC[C@H](O)[C@H](O)[C@H]8O)[C@@H](O)[C@H](O)[C@H]7O)C(C)(C)C6CC[C@@]5(C)[C@]3(C)C[C@H]4O)OC[C@@H](O)[C@@H]2O)[C@H](O)[C@H](O)[C@H]1O[C@@H]1OC[C@H](O)[C@H](O[C@@H]2OC[C@@H](O)[C@H](O)[C@H]2O)[C@H]1O (stereo not given in full),–,inactive [at 9.52 µM]
C=C(C)C1CC2(CO)C(=CC1=O)CCC(O)C2C (stereo not given),inactive,–
CN1C(=O)N[C@@H](Cc2c[nH]c3c(Cl)cccc23)C1=O,inactive,–
COc1cc([C@@H]2Oc3c(OC)cc(CCCO)cc3[C@@H]2CO[C@@H]2O[C@H](CO)[C@@H](O)[C@H](O)[C@H]2O)ccc1O,inactive,–
CN1C(=O)c2ccccc2-n2c(nc3ccccc3c2=O)[C@@]12O[C@H]2c1ccccc1,inactive,–
CN[C@@H]1[C@@H](O)[C@@H](O[C@@H]2[C@@H](O)[C@H](O[C@H]3O[C@H](CN)[C@@H](O)[C@H](O)[C@H]3O)[C@@H](N)C[C@H]2NC(=O)[C@@H](O)CN)OC[C@]1(C)O,inactive,–
O=S(=O)(NC1CCNCC1)c1cc(S(=O)(=O)c2ccccc2)ccc1C(F)(F)F,inactive,–
CC[C@H](C)/C=C(C)/C=C/C(=O)Cc1cc(O)c(C)c(O)c1C=O,inactive,–
CN(C)c1cccc(-c2c3c(=O)n(-c4ccccc4Cl)[nH]c3cc(=O)n2C)c1,inactive,–
CCC(C)(O)C(O)C(=O)OCc1ccc(O[C@@H]2O[C@H](CO)[C@@H](O)[C@H](O)[C@H]2O)cc1 (stereo not given in full),inactive,–
CC(C)(O)C1CCC2(C)C3C(O)C4C(C13)C42CO (stereo not given),inactive,–
C/C=C(\C)C(=O)O[C@H]1[C@H](O)[C@]2(COC(C)=O)[C@H](O)C[C@]3(C)C(=CCC4[C@@]5(C)CC[C@H](O[C@@H]6O[C@H](C(=O)O)[C@@H](O[C@@H]7O[C@H](CO)[C@@H](O)[C@H](O)[C@H]7O)[C@H](O)[C@H]6O[C@@H]6O[C@H](CO)[C@@H](O)[C@H](O)[C@H]6O)[C@](C)(CO)C5CC[C@]43C)[C@@H]2CC1(C)C (stereo not given in full),inactive,–
CC1(C)CCCC2(C)C3=C(C(=O)OC3O)C(O)CC12 (stereo not given),inactive,–
CC1(C)C(=O)C(C)(C)c2cc(C(=O)Nc3ccc(C(=O)O)cc3)ccc21,inactive,–
